Bioassay records: PubChem BioAssay, The Scripps Research Institute Molecular Screening Center
TEAD-YAP inh: TEAD-YAP interaction inhibition | HEK-TIYL cells, TEAD-Gal4/YAP UAS-luciferase luminescence | inhibition, % at 9.12 µM | 1.4% of 640,000 active; in the data active = inhibition above about 32%;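 note: 0% = median of test compound wells and 100% = reference inhibitor wells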
GPR151 activ: activates the human receptor GPR151; PathHunter beta-arrestin GPR151 cells, luminescence; AID 1508602; activation, % at 11.2 µM; 1% of 650,000 active; Q8TDV0; in the data active = activation above about 4.9%;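 note: 0% = median of compound wells and 100% = cells with positive control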
FBW7 activator: human FBW7 E3 ligase activation, primary screen | 0.13% of 650,000 active | normalized activity (activation), % at 26.1 µM | AlphaScreen FBW7–phospho-cyclin E peptide binding, activator screen; in the data active = normalized activity above about 1.9%;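 note: purified mutant Fbw7 with reduced substrate affinity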
MITF inh: blocks human microphthalmia-associated transcription factor. AlphaScreen MITF homodimerization, bead proximity signal. inhibition, % at 2.6 µM. 0.91% of 650,000 active. AID 1259374; in the data active = inhibition above about 50%;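 note: 0% = vehicle wells with protein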
GPR151 conf act: confirmation of human GPR151 activators | GPR151 PathHunter beta-arrestin cells, luminescence, 90 min; % of EA-reagent control over plate median | 6,700 tested, under 10 active | shares compounds with GPR151 activ | AID 1508609 | activation, % at 11.2 µM;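 active = mean percent activation across replicates above the confirmation screen cutoff of 4.91%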
GPR119 ag: counter-screen for GPR151 activators: effect on human GPR119. shares compounds with GPR151 activ. GPR119 PathHunter beta-arrestin cells, luminescence, 90 min; 0 = compound-well median, 100 = enzyme-acceptor control. activation, % at 11.2 µM. 0.3% of 6,700 active. AID 1508611;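 active = mean percent activation in the counterscreen above 29.09%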;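 note: counterscreen on off-target GPR119 to flag nonselective hits from the GPR151 activator screen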
Target sequence (Q8TDV5 whole entry, looked up): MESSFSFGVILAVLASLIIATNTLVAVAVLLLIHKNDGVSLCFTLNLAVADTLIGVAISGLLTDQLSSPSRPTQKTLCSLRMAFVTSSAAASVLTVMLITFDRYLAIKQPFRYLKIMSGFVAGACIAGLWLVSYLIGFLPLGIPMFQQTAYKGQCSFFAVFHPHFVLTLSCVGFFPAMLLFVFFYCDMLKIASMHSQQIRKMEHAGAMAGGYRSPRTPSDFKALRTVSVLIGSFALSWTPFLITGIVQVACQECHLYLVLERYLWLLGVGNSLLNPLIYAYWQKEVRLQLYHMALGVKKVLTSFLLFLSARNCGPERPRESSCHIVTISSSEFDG
The depositor's hits bear a star; x = no result given; ! = not active in a repeat. Sampled rows, rich in hits. Any-hit rate of the full collection: about 3.5%.

SMILES	TEAD-YAP inh	GPR151 activ	FBW7 activator	MITF inh	GPR151 conf act	GPR119 ag
O=C(NC1CCN(Cc2ccccc2)CC1)c1csc(-c2ccccc2)n1	10	-2	0	7	x	x
COc1ccc(-c2cccc(NS(=O)(=O)c3cccc(Cl)c3Cl)c2)nn1	-8	1	0	-7	x	x
COc1ccc(Br)cc1CNC1CCCC1	-10	-1	0	31	x	x
COc1ccccc1C(=O)NC(=S)Nc1ccc2[nH]c(=O)[nH]c2c1	-47	-1	0	-10	x	x
COc1ccccc1N1CCN(Cc2cc([N+](=O)[O-])c(O)c3ncccc23)CC1	6	-1	-1	28	x	x
COc1ccc(-c2cc(Nc3ccc(NC(C)=O)cc3)nc(N)n2)cn1	-13	-1	0	-6	x	x
CC1CCN(C(=O)N2c3ccccc3Sc3ccccc32)CC1	-4	1	0	12	x	x
COc1cccc(N2C(=O)NC(=O)/C(=C/c3ccc(O)c(O)c3)C2=O)c1	-3	5.1*	0	-24	1	5
N#Cc1cc2c(nc1SC1CC(=O)N(c3ccccc3)C1=O)CCCCC2 (stereo not given)	-19	-1	0	0	x	x
COC(=O)c1cccc(NC(=O)C2COc3ccccc3O2)c1 (stereo not given)	-49	5.0*	0	-12	-1	-12
CCN(CC)C(=O)C1CCCN(c2nc(NCCN3CCOCC3)c3ncn(C(C)C)c3n2)C1 (stereo not given)	7	-1	0	-2	x	x
COc1ccc(OC)c(-n2c(CN3CCC(C(N)=O)CC3)nc3ccccc3c2=O)c1	15	5.6*	0	5	0	-11
Cc1nc2cnc(-c3ccc(O)cc3)cn2c1NC(=O)CC1CCOCC1	24	12*	0	16	0	7
CCN(CCCNC(=O)c1c(C)cc(=O)oc1C)c1ccccc1	-10	5.1*	0	3	-1	-8
COc1cc(/C=C2/NC(=O)N(Cc3ccccc3F)C2=O)cc(Cl)c1OC	-3	1	0	8	x	x
COc1ccc(CCNC(=O)COc2ccc(C(C)C)cc2)cc1	3	6.7*	0	-6	0	-12
COc1ccc(-n2nc3c(c2NC(=O)c2ccc(C)cc2)CS(=O)(=O)C3)cc1	6	5.4*	0	-2	1	4
Cc1ccc(N(CCCCN2C(=O)c3ccccc3C2=O)C(=O)c2cc([N+](=O)[O-])ccc2Cl)cc1	2	0	0	4	x	x
O=C(Nc1ccc(F)c(Cl)c1)c1ccc(Cl)c([N+](=O)[O-])c1	2	1	0	3	x	x
COc1cccc(-c2noc(C3CCCN(C(=O)Nc4ccc(C(F)(F)F)cc4)C3)n2)c1 (stereo not given)	-23	0	0	4	x	x
COc1ccc(/C=C2\SC(N)=NC2=O)cc1OC	-2	9.1*	0	19	0	10
O=C(CSc1ncc(-c2cccc(Br)c2)o1)Nc1ccc(F)cc1F	6	9.3*	0	-3	-4	-12
CCOC(=O)N1CCN(S(=O)(=O)c2cc(C(=O)O)ccc2F)CC1	-6	5.8*	0	1	0	13
COc1cc(C(=O)Nc2sc3c(c2C#N)CCN(C(C)=O)C3)cc(OC)c1OC	29	-1	0	6	x	x
Cc1cccc(NC(=O)Nc2cnn(-c3cccc(C(=O)NOCc4ccccc4)c3)c2)c1	-4	4.9*	0	14	0	-7
SMILES	TEAD-YAP inh	GPR151 activ	FBW7 activator	MITF inh	GPR151 conf act	GPR119 ag
COc1cccc(CN2CCC(=O)N(Cc3ccccn3)CC2)c1	12	0	0	15	x	x
CSc1ccc(-c2ccc3c(c2)CC(CNC(=O)C2CCOC2)O3)cc1 (stereo not given)	7	7.9*	0	3	0	-1
Cc1cccc(NC(=S)NC(=O)c2cccc(Br)c2)n1	-26	0	0	14	x	x
OCc1ccccc1OCc1cccc2ccccc12	-16	5.3*	0	6	0	8
Cc1nc(NCCC2=CCCCC2)c2c3c(sc2n1)CCC3	4	-1	0	-6	x	x
Cc1ccc(C(=O)Nc2ccc([N+](=O)[O-])cc2)cc1S(=O)(=O)Nc1ccc(Br)cc1	7	0	0	-1	x	x
COC(=O)CN/N=C/c1ccc([N+](=O)[O-])cc1[N+](=O)[O-]	2	7.6*	0	7	1	12
N#Cc1cccc(-c2ccnc(Nc3ccc(S(N)(=O)=O)cc3)n2)c1	-4	1	0	1	x	x
O=C(N/N=C/c1ccc(F)cc1)C(=O)Nc1ccc(Cl)c(Cl)c1	-1	2	1	4	x	x
O=C(N/N=C/c1ccncc1)C1CC1(c1ccccc1)c1ccccc1 (stereo not given)	-18	5.9*	0	-25	0	8
CC1=C(C(=O)Nc2cccc(C)n2)C(c2ccc(C)cc2)C2=C(CC(C)(C)CC2=O)N1 (stereo not given)	4	6.9*	0	16	1	9
CCOc1ccc(NC(=O)CC2Sc3ccc(C(F)(F)F)cc3NC2=O)c([N+](=O)[O-])c1 (stereo not given)	-2	5.0*	0	9	0	8
O=C1c2cccc([N+](=O)[O-])c2C(=O)N1C1CCCCCCC1	15	-1	0	17	x	x
CCOC(=O)C(C)OC(=O)c1ccc(Cl)c([N+](=O)[O-])c1 (stereo not given)	2	-1	0	1	x	x
NC(=O)C[n+]1cccc(/C=N/O)c1	-3	6.3*	0	3	0	-2
O=C(c1cc2ccccc2o1)N1CCN(c2ccc([N+](=O)[O-])cc2Cl)CC1	-5	0	0	5	x	x
CC(NC(=O)Nc1ccc(F)cc1F)c1ccc2c(c1)OCO2 (stereo not given)	-5	7.2*	0	7	1	0
COCCN1CCCc2ccc(NS(=O)(=O)c3cc(C)ccc3C)cc21	15	5.2*	0	-1	0	3
CCOC(=O)CCC(=O)Nc1ccc(-c2nnc(N(C)c3ccc(OC)cc3)s2)cc1	-3	4	0	0	x	x
CC(=O)N1CCC(N(C(=O)C2CCN(c3ccc(C(F)(F)F)cn3)CC2)C2CC2)CC1	-3	5.5*	0	16	-1	-3
CC(C)[C@H](NC(=O)c1ccc(F)cc1)C(=O)OCC(=O)Nc1ccc(C#N)cc1	-7	7.4*	0	2	0	-12
COc1cc(NC(=O)NCc2cccs2)c2ncccc2c1	8	5.6*	-1	-1	0	-4
O=C(NCc1ccccc1)C(c1cccs1)N(Cc1cccs1)C(=O)c1cnccn1 (stereo not given)	6	-1	0	18	x	x
